From PubChem BioAssay AID651965 (National Center for Advancing Translational Sciences (NCATS), 2013)
The whole screen tested about 340,000 compounds, of which about 6,400 (1.9%) were called active. Where a call stands in place of a potency, no number is given. Not shown: some 4% with an inconclusive outcome. The call rests on the fitted dose curve; in most records, active means well fitted falling curve with a large enough effect; inconclusive means small, poorly fitted or top-dose-only effect; inactive means no such curve, though single readings can be large or run the other way. The sample as a whole holds a higher share of actives than the screen did.
Further: the source files actives as falling curves though it sought activators and does not explain the sign; nearly all actives have a fitted effect of over 65% in size.
Potency means the concentration at half of the fitted maximal effect.

What follows are compounds tested against ATP-dependent Clp protease proteolytic subunit (Bacillus subtilis (strain 168)) (UniProt P80244) (assay: qHTS Assay for Activators of ClpP). Conditions: purified B. subtilis ClpP, FRET peptide cleavage, 20 min; series mostly up to 57.5 µM.
Chain of ATP-dependent Clp protease proteolytic subunit (Bacillus subtilis (strain 168)) (P80244 whole entry, looked up): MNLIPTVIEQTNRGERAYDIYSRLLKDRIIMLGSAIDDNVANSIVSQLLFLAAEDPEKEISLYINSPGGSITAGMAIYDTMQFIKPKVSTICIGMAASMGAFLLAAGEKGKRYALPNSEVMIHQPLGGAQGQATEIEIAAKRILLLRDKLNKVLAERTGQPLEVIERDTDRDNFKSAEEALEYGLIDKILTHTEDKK
Method in brief: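 FRET quenching reversal measured ClpP activation: 10 microg/mL B. subtilis ClpP at pH 8 with the FRET-FV decapeptide, read at 430 nm after 320 nm excitation. The 20-min minus 0-min signal was scaled between DMSO/no-enzyme wells and ADEP (5.8 microM final).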
For `CC(=O)Nc1cc(C(=O)NCc2ccc(F)cc2)ccc1Sc1ccc(F)cc1`, the Potency was “inactive”. For `O=c1cc(CN2CCCCCCC2)c2c(ccc3ccccc32)o1`, the Potency was “inactive”. For `O=C1NCC(Nc2ccccc2)C(=O)N1` (stereo not drawn), the Potency was 12.6 µM (active). With `Cc1nc2ccc(NC(=O)N3CCC(c4ccccc4)C3)cc2nc1C` (stereo not drawn) the Potency was 10 µM (active). For `CCn1c(C)cc(=O)cc1-c1ccc(Cl)cc1`, the Potency was “inactive”. `O=[N+]([O-])c1ccc(N/N=C2/CCCCC2c2ccccn2)c([N+](=O)[O-])c1` (stereo not drawn) was tested, and the Potency was “inactive”. `O=C(CNC(=O)c1ccco1)OCC(=O)c1ccccc1` was tested, and the Potency was 25.1 µM (active). `O=C(O)C1=C/C(=C/C=[N+]2c3cc(O)c(O[C@H]4OC(CO)[C@@H](O)[C@@H](O)[C@@H]4O)cc3C[C@@H]2C(=O)[O-])C[C@H](C(=O)O)N1` (stereo partly drawn) was tested, and the Potency was “inactive”. For `CC1(c2cccc([N+](=O)[O-])c2)CC(C)(C)N(C(=O)c2ccccc2)c2ccccc21` (stereo not drawn), the Potency was “inactive”. In the case of `COCCCNC(=S)N1CCN(c2nc(-c3cccc(OC)c3)cs2)CC1`, the Potency is reported as “inactive”. In the case of `CC(=O)C1=C(O)C(=O)N(c2ccc(S(N)(=O)=O)cc2)C1c1ccccc1F` (stereo not drawn), the Potency is reported as 25.1 µM (active). For `COC(=O)Cc1ccc(OC2(C)CCN(Cc3ccc4c(c3)OCCO4)C2)cc1` (stereo not drawn), the Potency was “inactive”. With `Cc1cccc(CN2CCN(C3CN(Cc4ccccc4)S(=O)(=O)C3)CC2)c1` (stereo not drawn) the Potency was “inactive”. For `CCCS(=O)(=O)Nc1cccc(-c2cn3ccsc3n2)c1`, the Potency was “inactive”. For `COc1ccc(/C=C/c2ccnc3ccccc23)cc1OC`, the Potency was “inactive”. For `CC(CCc1ccccc1)NC(=O)c1cnc(Cl)c(Cl)c1` (stereo not drawn), the Potency was “inactive”. `CCN1CCN(c2ccc(/C=C/c3ccnc4ccccc34)cc2)CC1` was tested, and the Potency was “inactive”. For `Cc1ccc(F)c(S(=O)(=O)NC(=O)C2(C)CCN2C(=O)CCc2cccs2)c1` (stereo not drawn), the Potency was “inactive”. For `Fc1ccc(CSc2nc(NCc3ccccc3)c3ccccc3n2)cc1`, the Potency was “inactive”. For `CCOC(=O)C1Cn2c(nc3c(c2=O)C(C)(CC)Cc2ccccc2-3)S1` (stereo not drawn), the Potency was 28.2 µM (active). In the case of `O=C(COc1ccccc1Cl)Nc1ccc2nc(SCC(=O)N3CCCC3)sc2c1`, the Potency is reported as “inactive”. In the case of `COC(=O)[C@]12CCCCC=C1N(CCC1=CCCCC1)C(=O)[C@H](CC(=O)N1CCSCC1)C2`, the Potency is reported as “inactive”. `O=C(NCCCc1ccccc1)c1ccc2c(c1)sc1nc(-c3ccc(F)cc3)cn12` was tested, and the Potency was “inactive”. For `CCOC(=O)C(=O)C1C(=O)Nc2ccccc21` (stereo not drawn), the Potency was “inactive”. For `Cc1cc(C)cc(OCC(=O)NNC(=O)c2cc3ccccc3oc2=O)c1`, the Potency was “inactive”. In the case of `COc1cc(C(O)c2nc(-c3cccc(C(=O)O)c3)cs2)ccc1F` (stereo not drawn), the Potency is reported as “inactive”. `CCCCn1c(N)c(N(CCC(C)C)C(=O)c2ccc([N+](=O)[O-])o2)c(=O)[nH]c1=O` was tested, and the Potency was 3.16 µM (active). `Cc1cc(=O)oc2cc(OC(C)C(=O)Nc3ccc(N4CCOCC4)cc3)ccc12` (stereo not drawn) was tested, and the Potency was “inactive”. For `COCCn1c(SCC(=O)Nc2ccc(F)cc2F)nc2c(c1=O)SCC2`, the Potency was “inactive”. `COc1ccc(Cn2c(C)c(C)c(C#N)c2NC(=O)Nc2ccc(F)cc2)cc1` was tested, and the Potency was “inactive”. In the case of `Cc1ccc(S(=O)(=O)N2[C@@H](Cc3ccccc3)CO[C@H]2CC(=O)OCc2ccccc2)cc1`, the Potency is reported as “inactive”. `Cc1cc2cc3n(c2nn1)N=C(Cl)CC3` was tested, and the Potency was “inactive”. With `CC1=C(C(=O)Nc2cccc(C(=O)NCC(C)c3ccccc3)c2)SCCO1` (stereo not drawn) the Potency was “inactive”. With `COc1ccc(NC(=O)c2cc(-c3ccc(C)o3)nc3ccccc23)cc1` the Potency was “inactive”. In the case of `Cc1nc2sccn2c(=O)c1S(=O)(=O)NCCc1ccccc1`, the Potency is reported as “inactive”. In the case of `CN1C(=O)c2ccc(NC(=O)C3CCCCC3)cc2C1=O`, the Potency is reported as 31.6 µM (active). In the case of `COc1ccc(CCNc2cc(C)nc3c(-c4ccc(Cl)cc4)c(C)nn23)cc1OC`, the Potency is reported as 28.2 µM (active). For `CN(C(=O)c1cc2c(=O)n3ccccc3nc2s1)C1CCCCC1`, the Potency was 3.16 µM (active). With `Cc1cc2oc(=O)cc(CN(C)Cc3ccccc3)c2cc1Cl` the Potency was “inactive”. With `O=C(NCc1ccc(Cl)cc1)c1cc(=O)nc2sc(-c3ccccc3)nn12` the Potency was “inactive”. For `Cc1ccc2nc(-c3ccccc3)c(CC3CCCCC3)n2c1`, the Potency was “inactive”. In the case of `Cc1cccc(C)c1NC(=O)CN1CCN(c2ccc(F)cc2)CC1`, the Potency is reported as “inactive”. In the case of `CCN(Cc1ccncc1)C(=S)Nc1ccccc1C`, the Potency is reported as “inactive”. For `OC[C@@H]1CN(Cc2ccc(-c3ccccc3)cc2)C[C@H](n2cnc3c(NC4CCCC4)ncnc32)O1`, the Potency was “inactive”. With `O=C(NCC(F)(F)F)c1ccc(S(=O)(=O)NCCc2ccc3c(c2)OCCO3)cc1` the Potency was “inactive”. With `CC(=O)C1=C(O)C(=O)N(c2ccc(Br)cc2)C1c1ccc([N+](=O)[O-])cc1` (stereo not drawn) the Potency was “inactive”. With `COCCn1c(=NC(=O)c2ccccc2[N+](=O)[O-])sc2cc(S(C)(=O)=O)ccc21` the Potency was “inactive”. In the case of `CC1(C(=O)Nc2cccc3cccnc23)CCN1C(=O)CCC1CCCC1` (stereo not drawn), the Potency is reported as “inactive”. For `COc1ccc(/C=C/c2ccccn2)cc1OC`, the Potency was “inactive”. With `CN1C[C@@H](CO)O[C@@H](n2cnc3c(N4CCN(CCO)CC4)ncnc32)C1` the Potency was “inactive”. With `CC(C)c1cc(C(N)=O)c(NC(=O)c2cccc(COc3ccc(Br)cc3)c2)s1` the Potency was 25.1 µM (active). With `C#CC(C)(C)NC(=O)c1cnc(-c2ccccc2)nc1-c1ccccc1` the Potency was “inactive”. For `O=C(Cc1ccccc1)Nc1sc2c(c1C(=O)Nc1ccc(Br)cc1)CCC2`, the Potency was “inactive”. In the case of `CN(Cc1ccccc1)C(=O)[C@@H]1CCCN1C(=O)[C@@H]1CCCN1C(=O)c1c(F)cccc1F`, the Potency is reported as “inactive”. With `CCc1ccccc1NC(=O)CN1CCN(C(=O)c2cc(C3CC3)nn2-c2ccccc2)CC1` the Potency was “inactive”. With `CCn1nc(C(=O)NNS(=O)(=O)c2cc(/C=C/C(=O)O)cc(OC)c2OC)c2ccccc2c1=O` the Potency was 5.62 µM (active). In the case of `CC(=O)N1CCN(c2ccc(NCc3ccc(C(C)C)cc3)cc2)CC1`, the Potency is reported as “inactive”. With `COc1ccc(NC(=O)C2Cc3c(-c4cccc(NC(C)=O)c4)ccnc3O2)cc1OC` (stereo not drawn) the Potency was “inactive”. For `COc1ccc(C(=O)N2CCCCC2c2cc(C(=O)Nc3ccccc3)no2)cc1` (stereo not drawn), the Potency was “inactive”. In the case of `C=Cc1ccc(C(=O)N2CCCC(CCC(=O)N3CCN(c4ccccn4)CC3)C2)cc1` (stereo not drawn), the Potency is reported as “inactive”. For `CCOC(=O)c1c(-c2ccccc2)oc2ccc(OCC(N)=O)cc12`, the Potency was “inactive”. For `O=C(COC(=O)c1ccccc1OCCOc1ccccc1)Nc1cccc(Br)c1`, the Potency was “inactive”. For `O=C(Nc1ccc(N2CCOCC2)cc1)c1cccc2c(-c3ccc(F)c(F)c3)coc12`, the Potency was “inactive”. For `Cc1ccc2c(c1)c1ncnc(N3CCc4ccccc4C3)c1n2C`, the Potency was 31.6 µM (active). In the case of `Cc1ccccc1S(=O)(=O)NC(=O)C1(C)CCN1C(=O)Cc1ccc(Cl)cc1Cl` (stereo not drawn), the Potency is reported as “inactive”. For `Cc1ccc(CSc2nc3cccnc3n2Cc2ccc(C(=O)NC3CC3)cc2)cc1`, the Potency was “inactive”. With `COC(=O)c1c(NC(=O)CSc2nncs2)sc2c1CCCCC2` the Potency was “inactive”. `CN1CCc2c(sc3c2c(NCc2ccco2)nc2nnnn23)C1` was tested, and the Potency was 17.8 µM (active).
